BJeLR lethal: MLPCN primary cell-based screen for lethality selective to Ras in HRASV12 cells | BJeLR (HRASV12) viability, CellTiter-Glo ATP luminescence, 48 h | inhibition, % (test concentration not listed) | 300,000 tested, 0.17% active | AID 1554, 2009; in the data active means inhibition above about 50%
Mtb FBA inh: Mtb FBA enzyme inhibitors, primary screen, biochemical, fluorescence, strain H37Rv. 360,000 tested, 2.3% active. purified M. tuberculosis FBA, fluorescence read-out. inhibition, % at 1 µM. AID 588726, 2011. Fructose-bisphosphate aldolase (Mycobacterium tuberculosis (strain ATCC 25618 / H37Rv)), …; in the data active means inhibition above about 27%;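 further: 0% = vehicle and 100% = reference inhibitor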
PrP 5UTR inh: inhibition of PrP 5' UTR reporter expression; 340,000 tested, 0.35% active; cell-based PrP 5' UTR mRNA reporter, plate reader; AID 488862, 2010; inhibition, % (test concentration not listed); in the data active means inhibition above about 52%; further: 0 = median of the neutral control wells
PrPC surface inh: inhibitors of human cell surface prion protein PrPC, primary screen, cell-based, TR-FRET. Major prion protein (Homo sapiens), P04156. TR-FRET read-out. inhibition, % at 13.8 µM. AID 720596, 2013. 370,000 tested, 0.43% active; in the data active means inhibition above about 24%; further: 0% = median of the test wells and 100% = reference compound wells
PfHsp40 rescue: rescue of yeast from PfHsp40 toxicity, primary screen, S. cerevisiae, ATP luminescence; S. cerevisiae expressing PfHsp40, growth rescue; growth rescue, % at 12.5 µM; 340,000 tested, 0.68% active; in the data active means growth rescue above about 28%, passing the limit was not always enough;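 further: yeast W303a lacking pdr1 and pdr3 grown in galactose medium; growth measured after three days at 30 °C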
GDH-TPI counter: GDH-TPI coupling enzyme inhibitors, primary screen, artefact control for M. tuberculosis FBA inhibitor project, biochemical, absorbance, full deck. GDH-TPI coupled enzyme counterscreen, NADH absorbance. inhibition, % at 4.8 µM. 360,000 tested, 1.2% active. AID 588335, 2011; in the data active means inhibition above about 30%;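 further: 0% = DMSO wells and 100% = wells lacking the enzyme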
PrPC confirm: confirmation of inhibitors of cell surface human prion protein, confirmation, cell-based, TR-FRET; shares compounds with PrPC surface inh; cell surface PrPC level; inhibition, % at 13.8 µM; 1,500 tested, 65% active; AID 743200, 2013; in the data active means inhibition above about 25%
LD9 tox: cytotoxicity in LD9 cells, cytotoxicity control for cell surface PrPc inhibitor project, cell-based, luminescence, high throughput | inhibition, % at 13.8 µM | shares compounds with PrPC surface inh | AID 743201, 2013 | luminescence viability | 1,500 tested, 29% active; in the data active means inhibition above about 9.5%
An asterisk follows results filed as active; ? = inconclusive; . = not tested or not shown. The list is not random: actives were taken first. Their share in the collection is about 4.5%.

SMILES	BJeLR lethal	Mtb FBA inh	PrP 5UTR inh	PrPC surface inh	PfHsp40 rescue	GDH-TPI counter	PrPC confirm	LD9 tox
CC#CC[N+](C)(C)CCCCCCCCCCCC	17	0	-13	25*	-2	1	28*	16*
COc1ccc(-n2ccnc2SCC(=O)NCc2ccco2)c(OC)c1	1	2	-3	3	0	2	.	.
CCc1ccccc1NC(=O)CNC(=O)CCC(=O)c1cc(C)sc1C	.	1	.	4	.	8	.	.
N=C1C(c2nc3ccccc3s2)=C(O)CN1NC(=O)c1c[nH]c2ccccc12	2	3	-7	26*	1	11	34*	6
c1cc(-c2cccs2)nc(-c2cccs2)c1	-1	1	-7	3	1	5	.	.
CCc1cc2cccc(C)c2nc1SCC(=O)Nc1nonc1C	5	-5	-20	31*	-2	0	35*	-5
Cc1ccccc1CN1CCCCC(NC(=O)c2ccc(F)cc2)C1=O (stereo not given)	.	.	.	0	.	.	.	.
COC(=O)Cc1c(C)c2ccc(OCC(=O)N3CCCC(C)C3)c(C)c2oc1=O (stereo not given)	-17	120*	-8	26*	1	10	38*	9
COc1ccc2sc3ccccc3c(=O)c2c1OC	2	1	-35	29*	1	11	38*	-7
CC[n+]1c(/C=C/c2ccc(N(C)C)cc2)ccc2ccccc21	35	-9	-20	-41	19	8	.	.
Cc1ccc2c(c1)N(CCCC(=O)NCc1cccs1)C(=O)CO2	.	.	.	-2	.	.	.	.
COc1cccc(N2CCN(C(=O)CSc3nc4ncccc4[nH]3)CC2)c1	.	.	.	-1	.	.	.	.
COc1ccc(CN(CC#Cc2ccccc2)Cc2ccccc2)c(OC)c1	.	.	.	-1	.	.	.	.
Cc1cc(C)n2c(nc3ccccc32)c1C(=O)NN	-4	18	.	3	.	21	.	.
CC(=O)NC(c1cccc([N+](=O)[O-])c1)c1ccc2cccnc2c1O (stereo not given)	35	-1	31	40*	194*	4	37*	38*
CN(C(=O)[C@@H](C1CC1)[C@@H](O)c1ccc(Cl)cc1)c1ccccc1	.	.	.	-2	.	.	.	.
NS(=O)(=O)c1ccc(CCNC(=O)CCCCCn2c(=S)[nH]c3ccc(Br)cc3c2=O)cc1	1	-2	51	25*	1	8	37*	-4
CCCn1c(O)c(N=NC(=O)CNC(=O)c2cccnc2)c2ccccc21	0	-4	-15	-24	-2	6	.	.
COc1ccc(NC(=O)c2cc(-c3ccc(F)cc3C)n[nH]2)cc1OC	.	-1	.	25*	.	-1	13	8
COc1ccc(OC)c(S(=O)(=O)N2CCC(C(=O)NCc3cccs3)CC2)c1	.	.	.	10	.	.	.	.
Cc1ccc(S(=O)(=O)N(CCc2ccccc2)CC(=O)N2CCOCC2)cc1	.	.	.	-4	.	.	.	.
Cc1ccn2c(NC3CCCC3)c(-c3ccncc3)nc2c1	-7	1	-15	-3	3	22	.	.
c1ccc(C2CCC3(CC2)CCC3NCc2cccs2)cc1 (stereo not given)	.	.	.	-6	.	.	.	.
CC(C)CCNC(=O)C(c1ccc(O)cc1)N(Cc1cccs1)C(=O)C1COc2ccccc2O1 (stereo not given)	-2	2	7	25*	2	-3	10	3
O=c1[nH]c(=S)[nH]c(O)c1N=Nc1ccc(-c2ccccc2)cc1[N+](=O)[O-]	2	.	.	.	.	.	.	.
SMILES	BJeLR lethal	Mtb FBA inh	PrP 5UTR inh	PrPC surface inh	PfHsp40 rescue	GDH-TPI counter	PrPC confirm	LD9 tox
CCCCCCn1c(=O)n2n(c1=O)C[C@]1(OC(=O)Nc3cccs3)CN(S(=O)(=O)c3ccc(C)cc3)C[C@]1(O)C2	.	5	.	25*	.	19	5	0
O=C(NCc1ccccc1F)C1C2C=CC3(CN(Cc4ccccc4)C(=O)C13)O2 (stereo not given)	.	.	.	-8	.	.	.	.
COc1ccc(Cn2c(-c3ccccc3C)nc3c(c(=O)c4ccccc4n3C)c2=O)cc1	6	3	-24	53*	-1	-16	9	-1
COc1ccc(CC2C(=O)NC(C)C(=O)N(C)C3Cc4ccc(cc4)Oc4cc(ccc4O)CC(C(=O)NC(C)C(=O)NC(C)C(=O)N2C)N(C)C3=O)cc1 (stereo not given)	.	-1	49	83*	-2	8	90*	34*
Cc1ccc(NC(=O)Cn2nnc(-c3ccccc3F)n2)c(C)c1	.	.	.	-3	.	.	.	.
COc1ccc(CNC(=O)N2CCN(c3ccccc3)CC2)cc1	7	-4	-5	-2	0	1	.	.
CCc1c(C)nc(N)nc1N1N=C1SCC(N)=O	-12	-1	-23	26*	-1	13	25*	-3
Nc1nc(N2CCN(C(=O)c3ccco3)CC2)nc2ccc(Br)cc12	0	11	-84	.	0	4	.	.
NC(=O)c1cc(NC(=O)CCc2nc3ccccc3s2)cc(C(N)=O)c1	-8	6	0	37*	2	7	31*	5
Cc1cc2cc(CNC(=O)c3ccc(S(=O)(=O)N4CCCCC4)cc3)ccc2[nH]1	-10	-4	-2	29*	1	9	12	-5
COc1cccc(C(NC(C)=O)c2ccc3cccnc3c2O)c1 (stereo not given)	22	3	31	41*	?	5	33*	44*
O=c1oc(Nc2ccccc2Cl)nc2ccccc12	-7	24	-40	-2	0	3	.	.
COc1cc(C(=O)Nc2scc(-c3ccc(Br)cc3)c2C(=O)O)cc(OC)c1OC	0	7	-19	56*	1	3	60*	-5
O=C(COc1ccc(F)cc1Cl)Nc1cccc(S(=O)(=O)N2CCCC2)c1	.	2	-7	-2	2	3	.	.
O=C(NCc1ccc(Cl)cc1)c1cccc(NC(=O)c2ccccc2)c1	-26	-3	-6	32*	1	7	27*	-2

Source: PubChem (several laboratories)
